# In PubChem BioAssay (NCI):
# Compounds without any hit were thinned out: in the full panel of roughly 83,000, 20% have a hit.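 Compound tested at a single concentration for 48 hours in 96-well plates; a percent growth value below 10 was scored as active.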 A number with no mark means an inactive call. Calls of active or inactive are those of the source.
# Assays:
# Assay in all cases: NCI-60 one-dose screen, 48 h (100 = growth as untreated, 0 = no growth, -100 = all killed)
# HCT-15 colon = system: HCT-15 colon
# HT29 colon = system: HT29 colon
# SNB-75 CNS = system: SNB-75 CNS
# SNB-19 CNS = system: SNB-19 CNS
# U251 CNS = system: U251 CNS
# PC-3 prostate = system: PC-3 prostate
# SK-MEL-5 melanoma = system: SK-MEL-5 melanoma
# UACC-62 melanoma = system: UACC-62 melanoma
# LOX IMVI melanoma = system: LOX IMVI melanoma
# SK-MEL-28 melanoma = system: SK-MEL-28 melanoma
# SK-MEL-2 melanoma = system: SK-MEL-2 melanoma
# EKVX NSCLC = system: EKVX NSCLC
# SN12C renal = system: SN12C renal
# UO-31 renal = system: UO-31 renal
# TK-10 renal = system: TK-10 renal
# ACHN renal = details: 10 µM unless noted
# CCRF-CEM leukemia = details: 10 µM unless noted
# MOLT-4 leukemia = system: MOLT-4 leukemia
# CAKI-1 renal = details: 10 µM unless noted
# A498 renal = system: A498 renal
structure (smiles),measurement,setting,value
COc1ccc(C(=O)/C=C/c2ccc(OCc3ccc(Cl)cc3)cc2)cc1OC,growth,HCT-15 colon; 10 µM,92.9%
same,growth,HCT-15 colon; 100 µM,34.1%
same,growth,HT29 colon; 10 µM,87.2%
same,growth,HT29 colon; 100 µM,35.8%
same,growth,SNB-75 CNS; 10 µM,96.9%
same,growth,SNB-75 CNS; 100 µM,-26.3% (active)
same,growth,SNB-19 CNS; 10 µM,105%
same,growth,SNB-19 CNS; 100 µM,-47.3% (active)
same,growth,U251 CNS; 10 µM,93.2%
same,growth,U251 CNS; 100 µM,-90.3% (active)
same,growth,PC-3 prostate; 10 µM,97.5%
same,growth,PC-3 prostate; 100 µM,16.9%
same,growth,SK-MEL-5 melanoma; 10 µM,92.3%
same,growth,SK-MEL-5 melanoma; 100 µM,-10.4% (active)
same,growth,UACC-62 melanoma; 10 µM,96.1%
same,growth,UACC-62 melanoma; 100 µM,23.6%
same,growth,LOX IMVI melanoma; 10 µM,88.8%
same,growth,LOX IMVI melanoma; 100 µM,22.1%
same,growth,SK-MEL-28 melanoma; 10 µM,103%
same,growth,SK-MEL-28 melanoma; 100 µM,55.9%
same,growth,SK-MEL-2 melanoma; 10 µM,98.3%
same,growth,SK-MEL-2 melanoma; 100 µM,48.5%
same,growth,EKVX NSCLC; 10 µM,109%
same,growth,EKVX NSCLC; 100 µM,29.1%
same,growth,SN12C renal; 10 µM,107%
same,growth,SN12C renal; 100 µM,28.5%
same,growth,UO-31 renal; 10 µM,85.8%
same,growth,UO-31 renal; 100 µM,41.4%
same,growth,TK-10 renal; 10 µM,101%
same,growth,TK-10 renal; 100 µM,0.092% (active)
same,growth,ACHN renal,103%
same,growth,CCRF-CEM leukemia,73.4% [100 µM]
same,growth,MOLT-4 leukemia; 10 µM,90.4%
same,growth,MOLT-4 leukemia; 100 µM,62.8%
Brc1ccc(/C=C(/C2=NCCN2)n2ccc3ccccc32)cc1,growth,HCT-15 colon; 10 µM unless noted,73.7%
same,growth,HT29 colon; 10 µM unless noted,65.1%
same,growth,SNB-75 CNS; 10 µM unless noted,33%
same,growth,SNB-19 CNS; 10 µM unless noted,85.1%
same,growth,U251 CNS; 10 µM unless noted,65.6%
same,growth,PC-3 prostate; 10 µM unless noted,45%
same,growth,SK-MEL-5 melanoma; 10 µM unless noted,73.4%
same,growth,UACC-62 melanoma; 10 µM unless noted,75.8%
same,growth,LOX IMVI melanoma; 10 µM unless noted,50.5%
same,growth,SK-MEL-28 melanoma; 10 µM unless noted,100%
same,growth,SK-MEL-2 melanoma; 10 µM unless noted,90.9%
same,growth,EKVX NSCLC; 10 µM unless noted,79%
same,growth,SN12C renal; 10 µM unless noted,73.8%
same,growth,UO-31 renal; 10 µM unless noted,37.2%
same,growth,TK-10 renal; 10 µM unless noted,68.1%
same,growth,ACHN renal,68.7%
same,growth,CAKI-1 renal,39.7%
same,growth,A498 renal; 10 µM unless noted,87.4%
same,growth,CCRF-CEM leukemia,59.6%
same,growth,MOLT-4 leukemia; 10 µM unless noted,9.21% (active)
CC(=O)/C=C/c1ccc(N(C)Cc2ccc(C(C)(C)C)cc2)cc1,growth,HCT-15 colon; 10 µM,87.5%
same,growth,HCT-15 colon; 100 µM,-36.9% (active)
same,growth,HT29 colon; 10 µM,78.1%
same,growth,HT29 colon; 100 µM,-10.7% (active)
same,growth,SNB-75 CNS; 10 µM,102%
same,growth,SNB-75 CNS; 100 µM,-59.5% (active)
same,growth,SNB-19 CNS; 10 µM,110%
same,growth,SNB-19 CNS; 100 µM,-31.2% (active)
same,growth,U251 CNS; 10 µM,89.8%
same,growth,U251 CNS; 100 µM,-100% (active)
same,growth,PC-3 prostate; 10 µM,77.6%
same,growth,PC-3 prostate; 100 µM,-26.1% (active)
same,growth,SK-MEL-5 melanoma; 10 µM,74.7%
same,growth,SK-MEL-5 melanoma; 100 µM,-100% (active)
same,growth,UACC-62 melanoma; 10 µM,78.8%
same,growth,UACC-62 melanoma; 100 µM,-57.1% (active)
same,growth,LOX IMVI melanoma; 10 µM,80.1%
same,growth,LOX IMVI melanoma; 100 µM,-100% (active)
same,growth,SK-MEL-28 melanoma; 10 µM,92.5%
same,growth,SK-MEL-28 melanoma; 100 µM,-82.3% (active)
same,growth,SK-MEL-2 melanoma; 10 µM,99.7%
same,growth,SK-MEL-2 melanoma; 100 µM,-69.2% (active)
same,growth,EKVX NSCLC; 10 µM,106%
same,growth,EKVX NSCLC; 100 µM,-39.2% (active)
same,growth,SN12C renal; 10 µM,90.6%
same,growth,SN12C renal; 100 µM,-81.1% (active)
same,growth,UO-31 renal; 10 µM,78.5%
same,growth,UO-31 renal; 100 µM,-100% (active)
same,growth,TK-10 renal; 10 µM,115%
same,growth,TK-10 renal; 100 µM,-13.7% (active)
same,growth,ACHN renal,98.4%
same,growth,A498 renal; 10 µM,87.9%
same,growth,A498 renal; 100 µM,-95.6% (active)
same,growth,CCRF-CEM leukemia,-12.1% [100 µM] (active)
same,growth,MOLT-4 leukemia; 10 µM,62.2%
same,growth,MOLT-4 leukemia; 100 µM,-38.9% (active)
CCN(C(=O)N1CCN(c2cc3c(cc2F)c(=O)c(C(=O)O)cn3C2CC2)CC1)c1nc(-c2ccccc2)cs1,growth,HCT-15 colon; 10 µM unless noted,9.62% (active)
same,growth,HT29 colon; 10 µM unless noted,10.9%
same,growth,SNB-75 CNS; 10 µM unless noted,31.3%
same,growth,SNB-19 CNS; 10 µM unless noted,22.5%
same,growth,U251 CNS; 10 µM unless noted,20.7%
same,growth,PC-3 prostate; 10 µM unless noted,11.5%
same,growth,SK-MEL-5 melanoma; 10 µM unless noted,11.7%
same,growth,UACC-62 melanoma; 10 µM unless noted,13.1%
same,growth,LOX IMVI melanoma; 10 µM unless noted,-11.1% (active)
same,growth,SK-MEL-28 melanoma; 10 µM unless noted,41.8%
same,growth,SK-MEL-2 melanoma; 10 µM unless noted,45.9%
same,growth,EKVX NSCLC; 10 µM unless noted,31%
same,growth,SN12C renal; 10 µM unless noted,5.8% (active)
same,growth,UO-31 renal; 10 µM unless noted,1.81% (active)
same,growth,TK-10 renal; 10 µM unless noted,40.9%
same,growth,ACHN renal,8.64% (active)
same,growth,CAKI-1 renal,29.4%
same,growth,A498 renal; 10 µM unless noted,5.67% (active)
same,growth,CCRF-CEM leukemia,18.1%
same,growth,MOLT-4 leukemia; 10 µM unless noted,14.7%
O=[N+]([O-])c1cc(C(F)(F)F)ccc1Sc1ccc(C(F)(F)F)cc1[N+](=O)[O-],growth,HCT-15 colon; 10 µM unless noted,71.2%
same,growth,HT29 colon; 10 µM unless noted,18.5%
same,growth,SNB-75 CNS; 10 µM unless noted,86%
same,growth,SNB-19 CNS; 10 µM unless noted,91.5%
same,growth,U251 CNS; 10 µM unless noted,83.9%
same,growth,PC-3 prostate; 10 µM unless noted,84.6%
same,growth,SK-MEL-5 melanoma; 10 µM unless noted,82.7%
same,growth,UACC-62 melanoma; 10 µM unless noted,77.8%
same,growth,LOX IMVI melanoma; 10 µM unless noted,28.1%
same,growth,SK-MEL-28 melanoma; 10 µM unless noted,80.6%
same,growth,SK-MEL-2 melanoma; 10 µM unless noted,73.3%
same,growth,EKVX NSCLC; 10 µM unless noted,87%
same,growth,SN12C renal; 10 µM unless noted,72.8%
same,growth,UO-31 renal; 10 µM unless noted,77.3%
same,growth,TK-10 renal; 10 µM unless noted,98.7%
same,growth,ACHN renal,86.6%
same,growth,CAKI-1 renal,44.7%
same,growth,A498 renal; 10 µM unless noted,87%
same,growth,CCRF-CEM leukemia,14.5%
same,growth,MOLT-4 leukemia; 10 µM unless noted,9.53% (active)
Nc1ccc(/C=N/Nc2ccnc3c(N)cccc23)c2cccnc12,growth,HCT-15 colon; 10 µM unless noted,-49.7% (active)
same,growth,HT29 colon; 10 µM unless noted,-22.5% (active)
same,growth,SNB-75 CNS; 10 µM unless noted,-99.7% (active)
same,growth,SNB-19 CNS; 10 µM unless noted,21.8%
same,growth,U251 CNS; 10 µM unless noted,-63.4% (active)
same,growth,PC-3 prostate; 10 µM unless noted,15.8%
same,growth,SK-MEL-5 melanoma; 10 µM unless noted,83.1%
same,growth,UACC-62 melanoma; 10 µM unless noted,89.5%
same,growth,LOX IMVI melanoma; 10 µM unless noted,-90.9% (active)
same,growth,SK-MEL-28 melanoma; 10 µM unless noted,105%
same,growth,SK-MEL-2 melanoma; 10 µM unless noted,87.9%
same,growth,EKVX NSCLC; 10 µM unless noted,32.2%
same,growth,SN12C renal; 10 µM unless noted,71.1%
same,growth,UO-31 renal; 10 µM unless noted,-58.8% (active)
same,growth,TK-10 renal; 10 µM unless noted,-43.1% (active)
same,growth,ACHN renal,-87.7% (active)
same,growth,CAKI-1 renal,31.9%
same,growth,A498 renal; 10 µM unless noted,77%
same,growth,CCRF-CEM leukemia,-25.6% (active)
same,growth,MOLT-4 leukemia; 10 µM unless noted,-37.5% (active)
